A selection: hits, their analogues and other compounds. The true share with any hit is near 1.8%.
CFTR F508del cor = F508del CFTR correction, initial screen, CFBE line, single point | activity (quench increase), % at 7.58 µM | actives 0.36% (n = 350,000) | AID 720511, 2013 | CFBE cells, YFP halide quenching; stimulated with forskolin plus potentiator P3; % fluorescence drop versus neutral controls;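 active = mean added fluorescence quench of at least 8% versus neutral control, with both replicates also reaching 8%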;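 also: cells transiently co-express mutant CFTR-F508del with the halide-sensitive YFP; corrector assay measuring rescue of mutant channel to the surface after 24 h compound exposure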
LGR2 inh = inhibitors of bursicon-induced LGR2 CRE-luciferase signal, primary screen, cell-based, HEK293, CRE-luciferase reporter, bursicon stimulation; inhibition, % at 9.99 µM; bursicon-stimulated, 4 h; Drosophila bursicon receptor LGR2 (rickets); AID 720647, 2013; actives 0.35% (n = 380,000);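 active = drop in luminescence signal, shown as inhibition above about 50% in the replicate tests, limit read from the data, passing the limit was not always enough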;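 also: agonist challenge used bursicon conditioned medium at about half maximal strength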
PAX8 reporter = inhibitors of PAX8-driven TPO luciferase reporter, primary screen, RMG-I cells, single concentration; SteadyGlo, 24 h; inhibition, % at 12.6 µM; actives 1.2% (n = 360,000); AID 652154, 2013;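 active = mean replicate inhibition at least 60% with every replicate also reaching 60%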;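 also: luciferase light reporting Pax8 driven TPO promoter activity; plate controls were median of neutral control wells for no effect and mitoxantrone controls for full effect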
EWS-Fli block = EWS/Fli-driven NR0B1 reporter inhibitors, primary screen, A673 cells, NR0B1 luciferase, luminescence, MLPCN library | actives 0.67% (n = 350,000) | viability-normalised | AID 651661, 2012 | inhibition, % at 12.6 µM;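 active = mean inhibition of at least 50% after viability correction, with every replicate also passing that limit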;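 also: firefly luciferase signal divided by Alamar Blue viability fluorescence both relative to DMSO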
Active calls of the source: *; / = no result shown.

SMILES	CFTR F508del cor	LGR2 inh	PAX8 reporter	EWS-Fli block
CC(C)NC(=O)N(C)C[C@@H]1Oc2ccc(NC(=O)CCC(F)(F)F)cc2CC(=O)N([C@@H](C)CO)C[C@H]1C	0	20	-1	0
c1ccc(CNc2nc(NCCc3ccncc3)c3sccc3n2)cc1	4	20	70*	16
Cc1ccc(-c2nnc(-c3ccccc3)c(-c3ccccc3)n2)cc1	/	7	20	1
CCCCNC(=O)O[C@@H]1C[C@H]2CCCC(=O)N3CC[C@@H](C1)[C@@H]23	-1	-4	-3	-5
CCOC(=O)c1c(C)[nH]c(C(=O)N/N=C/c2cc([N+](=O)[O-])ccc2O)c1C	0	3	14	5
C[C@H](CO)N1C[C@H](C)[C@@H](CN(C)S(=O)(=O)c2ccc(Cl)cc2)OCCCC[C@H](C)Oc2ccc(NS(=O)(=O)c3cccs3)cc2C1=O	-4	5	80*	18
CCc1ccc(C2=NN(CCC(=O)NC(C)c3ccc4c(c3)OCCO4)C(=O)CC2)cc1 (configuration not stated)	0	1	14	3
Cc1csc(NC(=O)CSc2nncs2)n1	-3	5	-12	-12
C[C@@H]1CN([C@H](C)CO)C(=O)c2cc(NS(=O)(=O)c3ccc(Cl)cc3)ccc2O[C@@H](C)CCCCO[C@@H]1CN(C)C(=O)C1CCCCC1	-3	8	64*	5
C=CCNC(=O)[C@@H]1[C@H]2C(=O)O[C@H](c3ccccc3)[C@H](c3ccccc3)N2[C@H](c2ccccc2OCCO)[C@@]12C(=O)N(C(=O)OCCOC)c1ccccc12	1	/	87*	7
Cc1ccc(S(=O)(=O)N(C)C[C@H]2OCCCC[C@@H](C)Oc3ccc(NS(=O)(=O)c4ccccc4)cc3C(=O)N([C@@H](C)CO)C[C@H]2C)cc1	3	8	29	2
Cc1ccc2c(c1)/C(=C/c1ccccc1)C(=O)N2	0	-10	-17	-5
CC(C)(C)c1ccc(C(=O)Nc2sc3c(c2C(=O)O)CCC3)cc1	0	39	80*	23
N#C[C@H]1[C@H](c2ccc(-c3ccc(F)cc3)cc2)[C@@H](CO)N1C(=O)Cc1ccccc1	6	9	31	35
COc1ccc(NCc2nc3ccccc3n2C)cc1	-2	-34	-72	-82
C[C@H](O)C#Cc1ccc2c(c1)O[C@H](CN(C)CC1CC1)[C@@H](C)CN([C@H](C)CO)S2(=O)=O	0	1	/	-2
COc1ccc(C#Cc2ccc3c(c2)[C@H]2[C@H](CCN2C(=O)c2cccc(F)c2)[C@@H](CO)N3)cc1	-1	-4	5	-2
CCOC(=O)c1cnc(Nc2nc3ccccc3o2)nc1CSc1nnc(C)s1	/	/	-10	/
O=C(Nc1ccc2c(c1)OCO2)N[C@@H]1C=C[C@@H](CC(=O)N2CCN(c3ccccc3)CC2)O[C@@H]1CO	1	-6	-10	-9
N#C[C@H]1[C@H](c2ccc(C#Cc3ccccc3F)cc2)[C@H](CO)N1C(=O)C1CCCC1	-8	104*	/	1
O=C(NC(=S)Nc1ccc(-c2ccccc2)cc1)c1ccccc1	10*	-59	-131	-18
Cc1cccc(N2CCN(C(=O)c3cc(S(=O)(=O)N4CCCC4)cn3C)CC2)c1C	4	-12	27	65*
CN1CCN(/N=C/c2ccc(N(c3ccccc3)c3ccccc3)cc2)CC1	-1	78*	23	18
NC(=O)c1ccc(NC(=O)COC(=O)c2n[nH]c3ccccc23)cc1	-4	12	-5	3
CC(C)CCN1C(=O)CSCC1(C)C(=O)Nc1ccc2c(c1)OCCO2 (configuration not stated)	0	11	9	2
CC(C)CC#Cc1ccc([C@H]2[C@@H](CO)N3C(=O)CN(C(=O)Nc4cc(F)ccc4F)C[C@@H]23)cc1	1	4	14	-1
CCOC=C1C(=O)N(C(C)=O)c2cc(OC)c(OC)cc21	-1	-3	-2	0
